Read-out in assay [1]: Thrombomodulin, THBD (gene 7056)
The assay can be described thus: BSK_CASM3C_Thrombomodulin: BioMAP Diversity Plus: CASM3C Assay for Thrombomodulin Biomarker Activity (AID 2283051).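 Further: thrombomodulin protein level measured by ELISA 24 h after dosing.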 Particulars: primary human coronary artery smooth muscle cells; actives raise or lower the signal.

Read-out in assay [2]: Tissue Factor, F3 (gene 2152)
Put plainly: BSK_CASM3C_TissueFactor: BioMAP Diversity Plus: CASM3C Assay for Tissue Factor Biomarker Activity (AID 2283052).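 Further: cell surface tissue factor protein level read by ELISA.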 Particulars: primary human coronary artery smooth muscle cells; actives raise or lower the signal.

Read-out in assay [3]: Interferon-gamma inducible Protein 10 (IP10), CXCL10 (gene 3627)
Put plainly: BSK_hDFCGF_IP10: BioMAP Diversity Plus: hDFCGF Assay for Interferon-gamma inducible Protein 10 (IP10) Biomarker Activity (AID 2283053). Particulars: primary human foreskin fibroblasts; actives raise or lower the signal. The gist of the method: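 Chemical-treated human skin fibroblasts (primary) were sampled at 24 h for IP-10 by ELISA. Both increases and decreases relative to DMSO were scored.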

Read-out in assay [4]: Urokinase-type plasminogen activator receptor (uPAR), PLAUR (gene 5329)
Put plainly: BSK_CASM3C_uPAR: BioMAP Diversity Plus: CASM3C Assay for Urokinase-type plasminogen activator receptor (uPAR) Biomarker Activity (AID 2283054).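 Further: cell-surface uPAR protein level quantified by ELISA.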 Particulars: primary human coronary artery smooth muscle cells; actives raise or lower the signal.

Read-out in assay [5]: Vascular cell adhesion molecule 1 (VCAM1), VCAM1 (gene 7412)
Put plainly: BSK_CASM3C_VCAM1: BioMAP Diversity Plus: CASM3C Assay for Vascular cell adhesion molecule 1 (VCAM1) Biomarker Activity (AID 2283055).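 Further: VCAM-1 protein level quantified by ELISA on the cells.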 Particulars: primary human coronary artery smooth muscle cells; actives raise or lower the signal.

Read-out in assay [6]: Collagen III, COL3A1 (gene 1281)
The assay can be described thus: BSK_hDFCGF_CollagenIII: BioMAP Diversity Plus: hDFCGF Assay for Collagen III Biomarker Activity (AID 2283056). Particulars: primary human foreskin fibroblasts; actives raise or lower the signal. The gist of the method: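 Human foreskin fibroblast primary cultures sampled 24 h after dosing; Collagen III quantified by ELISA. Signal fitted bidirectionally against DMSO baseline.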

Read-out in assay [7]: Epidermal growth factor receptor (EGFR), EGFR (gene 1956)
Put plainly: BSK_hDFCGF_EGFR: BioMAP Diversity Plus: hDFCGF Assay for Epidermal growth factor receptor (EGFR) Biomarker Activity (AID 2283057). Particulars: primary human foreskin fibroblasts; actives raise or lower the signal. The gist of the method:
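Cell-based multiplexed assay in primary human foreskin fibroblasts. EGFR is read by ELISA 24 h after treatment and compared with DMSO controls.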

Read-out in assay [8]: Interleukin-8 (IL8), CXCL8 (gene 3576)
The assay can be described thus: BSK_hDFCGF_IL8: BioMAP Diversity Plus: hDFCGF Assay for Interleukin-8 (IL8) Biomarker Activity (AID 2283058). Particulars: primary human foreskin fibroblasts; actives raise or lower the signal. The gist of the method:
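Primary human foreskin fibroblasts (hDFCGF system) dosed with chemical; IL-8 measured by ELISA 24 hours later. Bidirectional curve fitting relative to DMSO baseline; cytotoxicity tracked in parallel cultures by SRB total protein staining.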

Assay [9] is described as follows: BSK_hDFCGF_Proliferation: Cell Proliferation Assessment in the BioMAP Diversity Plus: hDFCGF Assay (AID 2283059).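 Further: curves fitted for both rise and fall of signal versus DMSO baseline.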 Particulars: primary human foreskin fibroblasts. In short, it runs like this: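 Total protein read at 560 nm after 0.1% SRB staining of TCA-fixed human skin fibroblasts, […]. Activity is fitted in both directions relative to DMSO as baseline.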

Read-out in assay [10]: Macrophage colony-stimulating factor (MCSF), CSF1 (gene 1435)
The assay can be described thus: BSK_hDFCGF_MCSF: BioMAP Diversity Plus: hDFCGF Assay for Macrophage colony-stimulating factor (MCSF) Biomarker Activity (AID 2283060). Particulars: primary human foreskin fibroblasts; actives raise or lower the signal. The gist of the method: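 Human foreskin fibroblast primary cultures; M-CSF measured by ELISA 24 hours after chemical dosing. Bidirectional fitting relative to DMSO, with overt cytotoxicity tracked by parallel SRB total-protein staining (0.1% SRB, 10% TCA fixation, 560 nm).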

The nature of assay [11]: BSK_hDFCGF_SRB: Viability Assessment in the BioMAP Diversity Plus: hDFCGF Assay (AID 2283061).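 Further: cells exposed to compound for 24 h before the read.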 Particulars: primary human foreskin fibroblasts. In short, it runs like this: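 Human foreskin fibroblasts in 96-well plates were treated 24 h. Total protein was measured by 0.1% SRB staining after 10% TCA fixation, read at 560 nm. Data were fitted bidirectionally against DMSO.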

Read-out in assay [12]: TIMP metallopeptidase inhibitor 1 (TIMP1), TIMP1 (gene 7076)
Put plainly: BSK_hDFCGF_TIMP1: BioMAP Diversity Plus: hDFCGF Assay for TIMP metallopeptidase inhibitor 1 (TIMP1) Biomarker Activity (AID 2283062). Particulars: primary human foreskin fibroblasts; actives raise or lower the signal. The gist of the method:
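Human foreskin fibroblast primary cultures dosed for 24 h; secreted/surface TIMP-1 quantified by ELISA. Bidirectional curve fitting against DMSO baseline; cytotoxicity tracked in parallel cultures by SRB total-protein staining.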

Read-out in assay [13]: Monokine induced gamma interferon (MIG), CXCL9 (gene 4283)
Put plainly: BSK_hDFCGF_MIG: BioMAP Diversity Plus: hDFCGF Assay for Monokine induced gamma interferon (MIG) Biomarker Activity (AID 2283063). Particulars: primary human foreskin fibroblasts; actives raise or lower the signal. In short, it runs like this: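 MIG/CXCL9 measured by ELISA 24 h after dosing primary human skin fibroblasts. Activity fitted in both directions against DMSO controls. Cytotoxicity was checked in parallel cultures by SRB staining read at 560 nm.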

Read-out in assay [14]: Matrix Metallopeptidase 1 (MMP1), MMP1 (gene 4312)
Put plainly: BSK_hDFCGF_MMP1: BioMAP Diversity Plus: hDFCGF Assay for Matrix Metallopeptidase 1 (MMP1) Biomarker Activity (AID 2283064). Particulars: primary human foreskin fibroblasts; actives raise or lower the signal. In short, it runs like this: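 Human foreskin fibroblasts exposed to chemical for 24 h; MMP1 detected by ELISA, with DMSO as baseline for bidirectional fitting.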

Read-out in assay [15]: Vascular cell adhesion molecule 1 (VCAM1), VCAM1 (gene 7412)
Put plainly: BSK_hDFCGF_VCAM1: BioMAP Diversity Plus: hDFCGF Assay for Vascular cell adhesion molecule 1 (VCAM1) Biomarker Activity (AID 2283065).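 On AC50: VCAM-1 protein level quantified by ELISA after 24 h chemical exposure.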 Particulars: primary human foreskin fibroblasts; actives raise or lower the signal. In short, it runs like this: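 Human foreskin fibroblast primary cells dosed with chemical, VCAM-1 measured by ELISA at 24 h. Bidirectional curve fitting relative to DMSO as negative control/baseline.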

Read-out in assay [16]: Plasminogen activator inhibitor-1 (PAI1), SERPINE1 (gene 5054)
The assay can be described thus: BSK_hDFCGF_PAI1: BioMAP Diversity Plus: hDFCGF Assay for Plasminogen activator inhibitor-1 (PAI1) Biomarker Activity (AID 2283066). Particulars: primary human foreskin fibroblasts; actives raise or lower the signal. The gist of the method: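 Human skin fibroblast cultures receive chemical for 24 h before PAI-1 is measured by ELISA; signal changes are fitted bidirectionally against DMSO-treated wells.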

Read-out in assay [17]: Intercellular Adhesion Molecule 1 (ICAM1), ICAM1 (gene 3383)
The assay can be described thus: BSK_KF3CT_ICAM1: BioMAP Diversity Plus: KF3CT Assay for Intercellular Adhesion Molecule 1 (ICAM1) Biomarker Activity (AID 2283067). Particulars: primary human keratinocytes with fibroblasts; actives raise or lower the signal. In short, it runs like this: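 Human keratinocyte–foreskin fibroblast co-culture was treated for 24 h. Cell-surface ICAM-1 was quantified by ELISA, fitted bidirectionally relative to DMSO. Cytotoxicity was checked in parallel cultures by SRB total-protein staining.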

Read-out in assay [18]: Interferon-gamma inducible Protein 10 (IP10), CXCL10 (gene 3627)
The assay can be described thus: BSK_KF3CT_IP10: BioMAP Diversity Plus: KF3CT Assay for Interferon-gamma inducible Protein 10 (IP10) Biomarker Activity (AID 2283068). Particulars: primary human keratinocytes with fibroblasts; actives raise or lower the signal. The gist of the method: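 Human keratinocyte plus foreskin fibroblast primary co-culture exposed to test chemical for 24 h; IP-10 measured by ELISA. Concentration-response fitted bidirectionally against DMSO control as baseline.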

Assay [19] is described as follows: BSK_KF3CT_SRB: Viability Assessment in the BioMAP Diversity Plus: KF3CT Assay (AID 2283069).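 Further: read 24 h after compound addition; fitted for both signal gain and loss against DMSO baseline.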 Particulars: primary human keratinocytes with fibroblasts. The gist of the method: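 Overt cytotoxicity is assessed as total protein by sulforhodamine B staining in parallel human skin co-cultures at 24 h after dosing. DMSO serves as negative control and baseline.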
Read-out in assay [20]: Interleukin-1 alpha (IL1a), IL1A (gene 3552)
Put plainly: BSK_KF3CT_IL1a: BioMAP Diversity Plus: KF3CT Assay for Interleukin-1 alpha (IL1a) Biomarker Activity (AID 2283070). Particulars: primary human keratinocytes with fibroblasts; actives raise or lower the signal. In short, it runs like this:
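Readout is IL-1a level by ELISA, compared bidirectionally with DMSO as baseline. Cells: human keratinocytes co-cultured with foreskin fibroblasts, harvested 24 h post-dose.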

Structures are written as SMILES. Calls of active or inactive are those of the source. How the source made its calls: active means hit-call score of the fitted dose curve at least 0.9, where 1 is the maximum; inactive means score below 0.9.

A word on the AC50: it is the concentration at which the activity in the assay is half-maximal. Regarding `CC(C)N(C(=O)CCl)c1ccccc1`, the AC50 in assay [1] was 2.75 µM (active); in assay [2], 20 µM (active); in assay [3], 3.13 µM (active); in [4] it was 11 µM (active); in assay [5], 4.39 µM (active); in [6], 1.69 µM (active). In addition, the AC50 in [8] was 13.3 µM (active); in [9] it was 2.45 µM (active); in [10], 6.59 µM (active); in assay [11] it was 3.03 µM (active); in assay [12], 2.98 µM (active); in [13], 3.85 µM (active). Also, the AC50 in assay [14] is 11.4 µM (active); in assay [15] it was 1.43 µM (active); in assay [16], 4.77 µM (active); in assay [17], 28.5 µM (active); in [18], 20 µM (active); in [19], 27.1 µM (active). Also, the outcome in [7] and in assay [20] was inactive.

Consider `O=[N+]([O-])c1ccc(Nc2ccccc2)cc1`, for which the result in assay [1], in assay [2], in assay [3], in [4], in assay [5] and in assay [6] was inactive. Also, the result in assay [7], in assay [8], in [9], in [10], in assay [11] and in assay [12] was inactive. Further, the outcome in [13], in assay [14], in assay [15], in assay [16], in assay [17] and in assay [18] was inactive. Besides, the outcome in [19] and in [20] was inactive.

As for `Oc1c(Cl)cc(Cl)cc1Cl`, the result in [1], in assay [2], in [3], in [4], in assay [5] and in assay [6] was inactive. The outcome in assay [7], in [8], in assay [9], in assay [10], in assay [11] and in assay [12] was inactive. Moreover, the result in [13], in assay [14], in [15], in [16], in assay [17] and in assay [18] was inactive. The result in assay [19] and in [20] was inactive.

Regarding `Cc1ccc2nc3sc(=O)sc3nc2c1`, the result in [1], in assay [2], in [3], in assay [5], in [6] and in assay [7] was inactive. The result in assay [8], in assay [10], in [11], in assay [12], in [14] and in assay [16] was inactive. For the same molecule, the result in assay [18] and in assay [19] was inactive. Also, the half-maximal activity concentration (AC50) in assay [4] is 2.14 µM (active); in assay [9], 5 µM (active); in assay [13], 7.3 µM (active); in assay [15], 5 µM (active); in [17], 3.16 µM (active); in assay [20], 5 µM (active).

Regarding `N#Cc1cccnc1`, the outcome in [1], in assay [2], in [3], in assay [4], in assay [5] and in assay [6] was inactive. The result in assay [7], in assay [8], in assay [9], in [10], in [11] and in assay [12] was inactive. Also, the result in assay [13], in [14], in assay [15], in assay [16], in assay [17] and in [18] was inactive. Besides, the result in assay [19] and in assay [20] was inactive.

On to `CC(C)O.CC(C)O.OCCN(CCO)CCO.OCCN(CCO)CCO.[Ti]`, for which the outcome in [1], in assay [2], in assay [4], in [5], in [6] and in [7] was inactive. The outcome in assay [8], in assay [9], in assay [11], in assay [12], in assay [15] and in assay [16] was inactive. Further, the result in assay [17], in [19] and in assay [20] was inactive. The concentration at half-maximal activity (AC50) was 30.9 µM (active) in [3]; 20 µM (active) in assay [10]; 30.6 µM (active) in assay [13]; 24.8 µM (active) in assay [14]; 33.7 µM (active) in assay [18].
